Assay outcomes: PubChem BioAssay, National Center for Advancing Translational Sciences (NCATS)
BRCA1 expr up = increases BRCA1 expression | MCF7-BRCA1-FFLuc reporter, luminescence, 48 h; response scale: scaled: vehicle 0%, 10 µM genistein 100% | Potency, µM (highest dose often 46.1 µM), inactives show top-dose activation, hits mostly activators | hit rate 1.1% among 380,000 | AID 624202; note: potency is the fitted concentration of half-maximal effect; nearly all actives have a fitted effect of over 80% in size
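Using MCF7 cells harboring a BRCA1 firefly luciferase reporter, plated 2 h before compound pinning, the screen measured luminescence after 48 h incubation. Responses were normalized to DMSO and 10 microM genistein, then fitted for concentration-effect.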
RORgamma inh = ROR gamma (mouse) transcription inhibition | P51450 | Drosophila S2 Gal4-RORgamma UAS-luciferase reporter, 20 h | Potency, µM (titrated, usually from 53.6 µM), without a hit: at the top dose activity change, negative = inhibition, most hits filed as inhibitors | hit rate 5.4% among 310,000 | AID 2551; note: potency is the fitted concentration of half-maximal effect; % is set by controls: 0 for no effect and ±100 for the full control effect; nearly all actives have a fitted effect of over 60% in size
Target sequence (P51450 whole entry, looked up, the tested form may be a part): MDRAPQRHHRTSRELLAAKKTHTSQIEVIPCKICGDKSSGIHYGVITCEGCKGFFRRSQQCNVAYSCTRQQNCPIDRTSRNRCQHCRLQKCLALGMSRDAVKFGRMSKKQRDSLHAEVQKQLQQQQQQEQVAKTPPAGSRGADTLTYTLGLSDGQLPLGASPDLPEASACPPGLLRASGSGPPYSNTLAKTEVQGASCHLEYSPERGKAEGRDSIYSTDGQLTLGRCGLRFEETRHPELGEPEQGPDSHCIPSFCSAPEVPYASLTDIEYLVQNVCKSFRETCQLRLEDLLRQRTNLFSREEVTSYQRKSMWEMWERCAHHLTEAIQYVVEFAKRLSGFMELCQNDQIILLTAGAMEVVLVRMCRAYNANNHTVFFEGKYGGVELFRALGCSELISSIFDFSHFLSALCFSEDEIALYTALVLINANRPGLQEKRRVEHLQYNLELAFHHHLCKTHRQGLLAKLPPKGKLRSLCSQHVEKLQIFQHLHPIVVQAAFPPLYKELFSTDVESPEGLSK
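Read-out: Photinus luciferase luminescence; inhibitors lower reporter signal. Insect Schneider cells with Gal4-ROR gamma fusion under metallothionein promoter, UAS reporter; 700 uM final copper sulfate induction, 20 hr, ambient temperature.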
ELG1 repair inh = ELG1-dependent DNA repair inhibition | HEK293T ELG1-luciferase reporter, luminescence, 16 h; DNA damage induced by 5-fluorouridine | Potency, µM (top dose mostly 46.1 µM), without a hit: top-dose activity change, negative = inhibition, hits mostly inhibitors | hit rate 2.3% among 330,000 | AID 504467; note: potency is the fitted concentration of half-maximal effect; % is set by controls: 0 for no effect and ±100 for the full control effect; nearly all actives have a fitted effect of over 55% in size
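DMSO vehicle served as the neutral condition. Each well held 2,000 cells given 5-fluorouridine plus compound; after 16 hr at 37 °C/5% CO2, ONE-Glo was added and luciferase measured 30 min later.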
p53 reactivation = restores transcriptional activity of mutant p53 | H1299 p53-A138V BP100-luciferase reporter, luminescence, 24 h | Potency, µM (top dose mostly 92.2 µM), inactives show top-dose activity change, positive = activation, actives largely listed as activators | hit rate 0.063% among 320,000 | AID 504706; note: potency is the fitted concentration of half-maximal effect; % of control where 0% means no effect; nearly all actives have a fitted effect of over 45% in size
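p53-null H1299 cells stably carrying temperature-sensitive p53-A138V and a BP100-luciferase reporter were pinned with compounds (4-point, 1:5 series) and held 24 hrs at 37 deg C. Luminescence was read 10 min after detection reagent.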
VP16 counter = Gal4-VP16 reporter inhibition counter-screen. hit rate 3.5% among 310,000. Potency, µM (series often up to 53.6 µM), for inactives: at the top dose activity, negative = inhibition, usual class: inhibitors. Drosophila S2 Gal4-VP16 UAS-luciferase, luminescence, 20 h;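 note: Gal4-VP16 expression switched on by copper sulfate through the metallothionein promoter; potency is the fitted concentration of half-maximal effect; % is set by controls: 0 for no effect and ±100 for the full control effect; nearly all actives have a fitted effect of over 50% in size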
Giardia killer = Giardia lamblia killing; activity change, % at 7.66 µM, hits read low; hit rate 0.15% among 340,000; Giardia lamblia trophozoite viability; in the data active = activity change below about -80%; inconclusive = between about -30% and that limit;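 note: parasites exposed to compound for two days anaerobically before the ATP read; % is set by controls: 0 for no effect and ±100 for the full control effect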
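Compounds were tested on trophozoites seeded at 100 cells/well and held 48 hrs at 37 deg C anaerobically. An ATP-based luminescent kit measured the remaining live cells.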
* hit, by the source's call; u = inconclusive; x = no result shown; [ ] = dose if it differs, or a comment. Sampled rows, rich in hits. Any-hit rate of the full collection: about 7.6%. Unless noted, calls come from the whole dose curve; as a rule, active = well fitted curve in the direction sought with a large enough effect; inconclusive = small, poorly fitted or top-dose-only effect, or another doubt; inactive = no such curve, though single readings can be large; an effect the other way counts as inactive or inconclusive.

SMILES	BRCA1 expr up	RORgamma inh	ELG1 repair inh	p53 reactivation	VP16 counter	Giardia killer
C=CCc1cccc(/C=N/NC(=O)C(C)Nc2ccc(C)cc2)c1O (centres undefined)	-87.8%	0.562µM*	-8.0%	u	2.82µM*	10.2
O=C(NCCCO)c1c(O)c2cccc3c2n(c1=O)CCC3	-10.0%	-8.3%	-3.2%	-6.2%	-16.8%	-7.1
CCOC(=O)N1CCC(NC(=O)c2cc(C(=O)Nc3cccc(C(F)(F)F)c3)ccc2CO)CC1	-18.0%	u	8.2µM*	0.6%	u	14.1
Cc1ccc(C(=O)O/N=C(\N)c2ccccn2)c(C)c1	u	u	u	-43.9%	6.31µM*	-20.0
CC1CCN(c2nc3ccc(C(=O)NCCCN4CCCCC4)cc3s2)CC1	0.0%	1.0%	u	11.1%	3.7%	-21.8
COc1ccc(C2NC(=S)NC(C)=C2C(=O)c2ccccc2)cc1OC (centres undefined)	-23.2%	-33.1%	0.8%	-23.4%	5.0%	-5.1
O=[N+]([O-])c1nn(-c2ccc3c(c2)OCCO3)n(O)c1=NCCC1=CCCCC1	4.47µM*	-20.6%	u	25.8%	u	-92.5*
O=S(=O)(c1ccc(OCC2CO2)cc1)c1ccc(OCC2CO2)cc1 (centres undefined)	-52.0%	-14.9%	7.3%	-3.8%	2.6%	-10.3
CSCc1nnc(NC(=O)c2ccc(S(=O)(=O)N(C)C)cc2)o1	4.9%	2µM*	u	-4.5%	5.01µM*	13.1
Cc1c(NC(=O)c2ccccc2NC(=O)c2ccccc2)cccc1C(=O)O	12.2%	-16.5%	5.3%	16.6%	-3.5%	19.8
Cc1ccccc1NC(=O)CN1CCN(C)CC1	6.9%	-16.1%	7.0%	3.8%	-2.7%	3.3
CC1(C)Cc2nc3sc4c(SCC(=O)O)ncnc4c3cc2CO1	-48.2%	8.91µM*	u	-7.6%	14.1µM*	u
O=C(Nc1cccc(-c2ccc(N3CCCCC3)nn2)c1)c1ccc(Br)o1	u	x	u	9.9%	x	u
Cc1cccc(N2CCN(C(=O)CCN3C(=O)C4C5C=CC(C5)C4C3=O)CC2C)c1 (centres undefined)	-2.3%	7.8%	-18.5%	-0.9%	-3.2%	-8.4
COc1ccc(-c2noc(CCC(=O)N3CCN(c4cccc(OC)c4)CC3)n2)cc1	-14.7%	x	25.9µM*	15.1%	x	7.9
O=C(NCC(=O)N1CCN(Cc2ccccc2)CC1)c1cccs1	10µM*	x	u	29.3%	x	-5.3
COc1ccc(-c2cc(C(=O)N/N=C(\C)c3ccco3)c3ccccc3n2)c(OC)c1	-37.3%	6.31µM*	u	-1.5%	-29.8%	16.2
C#CCNC(=O)c1ccc(OCc2ccccc2)cc1Cl	61.9%	23.6%	u	-3.4%	-20.8%	13.4
COc1cc(NC(=O)c2cccc3c2C(=O)N(Cc2cccnc2)C3)cc(OC)c1OC	41.1%	-26.3%	9.2µM*	-5.4%	2.6%	4.4
O=C(O)CSc1nnc(NC(=O)c2ccc3c(c2)OCO3)s1	-70.7%	12.6µM*	-9.6%	0.2%	12.6µM*	u
COc1ccc(-n2nnnc2SCC(=O)N2CCOCC2)cc1	32.2%	32.1%	u	-2.2%	-7.5%	11.3
COc1cccc(-c2nc(CSCC(=O)N3CCc4ccccc43)c(C)o2)c1	-24.3%	-23.2%	u	5.5%	-8.1%[0.365 µM]	-2.5
COC(=O)c1cc(=O)n(Cc2cccs2)c(=Nc2ccc(F)cc2)s1	-75.5%	u	-12.4%	-5.6%	u	7.5
CCn1c(SCc2ccccc2Cl)nc2ccccc21	u	10µM*	u	13.7%	-5.1%	-8.0
O=C(c1ccc(Cl)c(S(=O)(=O)NCc2ccccc2)c1)N1CCN(c2ccccn2)CC1	-79.3%	9.0%	23.1µM*	-7.0%	-9.5%	1.9
COc1ccc(CCNC(=O)C2CCCN(c3nc4ccccc4s3)C2)cc1OC (centres undefined)	-11.8%	12.3%	18.3µM*	4.1%	-12.4%	-0.8
Oc1ccc(/C=N/NC(=S)Nc2cccnc2)c(O)c1O	-39.1%	-35.5%	14.6µM*	-7.9%	-10.6%	10.4
